sEH inhibitor – blocks human soluble epoxide hydrolase activity; P34913; recombinant human sEH enzymatic activity assay; inhibition, % at 2 µM; 0.34% of 91,000 active; in the data active = inhibition above about 80%
CYP2C9 inh – inhibitors of human CYP2C9; AID 777; P11712; CYP2C9 Supersomes, luciferin-H conversion, luminescence; inhibition, % at 5 µM; 20% of 96,000 active;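 active = blocking of liver enzyme CYP2C9 beyond about 50% at 5 µM, limit read from the data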
CYP2C9 activ – CYP2C9 (human) activation; recombinant CYP2C9, luciferin-H conversion, luminescence; active compounds read high; factor 1 = untreated enzyme, 0 = blocked; activation factor at 5 µM; P11712; 1.4% of 96,000 active; AID 1024;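 active = activation factor of 2 or more for CYP2C9 at a 5 µM dose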
CYP2C19 inhib – blocks human cytochrome P450 2C19 | 21% of 96,000 active | inhibition, % at 5 µM | P33261 | CYP2C19 Supersomes, luciferin-H EGE luminescence, 30 min;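 active = CYP2C19 inhibition above a set limit at 5 µM in the primary screen, cut at about 50% in these data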
Target sequence (P33261 whole entry, looked up): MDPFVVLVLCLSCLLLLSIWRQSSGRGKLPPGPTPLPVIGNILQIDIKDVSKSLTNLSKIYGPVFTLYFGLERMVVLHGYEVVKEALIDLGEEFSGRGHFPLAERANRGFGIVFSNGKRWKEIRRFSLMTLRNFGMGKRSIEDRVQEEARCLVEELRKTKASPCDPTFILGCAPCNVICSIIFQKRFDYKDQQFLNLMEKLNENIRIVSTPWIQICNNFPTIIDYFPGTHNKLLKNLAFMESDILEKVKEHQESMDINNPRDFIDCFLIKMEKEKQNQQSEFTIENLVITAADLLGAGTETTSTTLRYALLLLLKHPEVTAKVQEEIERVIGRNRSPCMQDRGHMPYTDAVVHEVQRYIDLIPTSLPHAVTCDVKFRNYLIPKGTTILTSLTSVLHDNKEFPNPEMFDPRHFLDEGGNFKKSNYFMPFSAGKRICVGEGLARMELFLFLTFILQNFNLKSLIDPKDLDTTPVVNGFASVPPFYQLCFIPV
CYP2C19 act – activators of human cytochrome P450 2C19 | P33261 | recombinant CYP2C19, luciferin-H EGE luminescence; active compounds read high; 0 = fully inhibited enzyme, 1 = untreated enzyme | activation factor at 5 µM | 96,000 tested, under 10 active | AID 1025;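 active = activation factor of at least 2 at 5 µM in the primary screen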
sEH act – increases human soluble epoxide hydrolase activity. P34913. purified human sEH enzymatic activity, activator screen. activation, % at 2 µM. AID 717. 0.04% of 91,000 active; in the data active = activation above about 37%
A number is an active result; . = inactive; / = no result given. Compounds with a hit are over-represented: about 27% of the library has one in this group of screens.

SMILES	sEH inhibitor	CYP2C9 inh	CYP2C9 activ	CYP2C19 inhib	CYP2C19 act	sEH act
O=C(/C=C/NNC(=O)c1ccccc1)c1ccccc1	.	.	.	.	.	.
CN(C(=O)COc1ccc(C(C)(C)C)cc1)C1CCS(=O)(=O)C1 (stereo unspecified)	.	.	.	.	.	.
CC1CCN(c2nc3c(c(=O)[nH]c(=O)n3C)n2Cc2ccccc2)CC1	.	.	.	.	.	.
COc1ccc(-c2noc(C)c2-c2ccc3ccccc3n2)c(O)c1	.	72.0	.	100.2	.	.
Cc1ccc(C(=O)c2cc(C)sc2NC(=O)CN2CCN(C(=O)c3ccco3)CC2)cc1	.	.	.	.	.	.
CCOC(=O)c1c(C)nc2sc3c(=O)n(-c4ccc(OC)cc4)cnc3c2c1-c1ccc(OC)cc1	.	80	.	74	.	.
CCOC(=O)C1CCCCN1Cc1ccc(F)c(Br)c1 (stereo unspecified)	.	.	.	81.8	.	.
COc1ccc(-c2nnc(SCC(=O)NC(C)c3ccccc3)o2)cc1OC (stereo unspecified)	.	.	.	61.7	.	.
O=c1[nH]c2cc3c(cc2cc1C(c1nnnn1CC1CCCO1)N1CCCCCC1)OCO3 (stereo unspecified)	.	/	/	/	/	.
CCOc1ccc(-c2cnc(SCC(N)=O)nc2N)cc1	.	.	.	.	.	.
CCn1cc(-c2nnnn2-c2ccc(Cl)cc2)c(=O)c2ccccc21	.	.	.	.	.	.
Cc1cc(C)n(CC(=O)NCc2cc(-c3nn(C)c(=O)c4ccccc34)ccc2C)n1	.	54.7	.	.	.	.
CCOC(=O)CC(=O)CSc1nc2cc(C)ccc2cc1C	.	.	.	.	.	.
O=C(Nc1ncccc1Cl)C1COc2ccccc2O1 (stereo unspecified)	.	.	.	.	.	.
Cc1cc(OC(=O)N2CCOCC2)cc(C)c1Cl	.	.	.	.	.	.
CC1CN(S(=O)(=O)c2cccc(C(=O)OCc3cc(=O)oc4cc(O)ccc34)c2)CC(C)O1 (stereo unspecified)	.	83	.	69	.	.
O=C(c1ccccc1)N1CCN(C2CCCCC2)CC1	.	/	/	/	/	.
Cc1ccc(S(=O)(=O)NNc2nc3ccccc3nc2C(F)(F)F)cc1	.	50	.	67	.	.
C=CCNC(=S)NNC(=O)c1cccn(Cc2ccc(Cl)cc2Cl)c1=O	.	68	.	.	.	.
COC(=O)c1cccc2c1-c1ccccc1/C2=N/O	.	84.5	.	58.8	.	.
O=C(O)CC(=O)Nc1ccccc1	.	.	.	.	.	.
COc1ccc(C2(O)CC3CCC(C2)N3c2cc(C)nc(-c3ccccc3)n2)cc1 (stereo unspecified)	.	93	.	53	.	.
Cc1c(C(=O)N2CCCc3ccccc32)oc2ccc(S(=O)(=O)N3CCOCC3)cc12	.	85.1	.	96.0	.	.
Cc1cccc(OCC(=O)Nc2ccc(S(=O)(=O)N3CCN(C)CC3)cc2)c1	.	/	/	/	/	.
O=S(=O)(c1cccc(-c2nc3ccccc3s2)c1)N1CCOCC1	.	.	.	.	.	.
SMILES	sEH inhibitor	CYP2C9 inh	CYP2C9 activ	CYP2C19 inhib	CYP2C19 act	sEH act
Cc1ccccc1OCc1nc2ccc(S(=O)(=O)N3CCOCC3)cc2[nH]1	.	.	.	.	.	.
O=C(CSc1n[nH]c(-c2ccccc2)n1)c1ccccc1	.	.	.	.	.	.
CCN(CCNC(=O)CN1CCN(Cc2ccc(Cl)cc2)C1=O)c1ccccc1	.	52	.	57	.	.
CCOC(=O)C1C(C)N=C2SCC(=O)N2C1c1cccc(Br)c1 (stereo unspecified)	/	85	.	85	.	/
O=C1c2cccnc2C(Nc2ccc(S(=O)(=O)N3CCCCC3)cc2)N1Cc1ccccc1 (stereo unspecified)	.	.	.	.	.	.
CCOC(=O)c1c(C)nc2sc(C(=O)Nc3ccc(C(C)=O)cc3)c(N)c2c1-c1ccc(OC)cc1	.	62	.	60	.	.
COC(=O)c1ccc(NC(=O)c2ccccc2N(C)S(C)(=O)=O)cc1	.	.	.	62	.	.
CCOC(=O)N1CCN(c2cc(=O)n(Cc3ccc(F)cc3)c(=O)[nH]2)CC1	.	/	/	/	/	.
COc1ccccc1S(=O)(=O)Cc1ccc(C(=O)N2CCCC2)o1	.	.	.	.	.	.
Cc1nc2ncnn2c(C)c1CCC(=O)NCc1ccco1	.	.	.	.	.	.
Cc1cnc(C)c(N2CCC(C(=O)NC(C)c3cccs3)CC2)n1 (stereo unspecified)	.	.	.	.	.	.
O=C(CN1CCN(c2ccc(F)cc2)CC1)Nc1ccc(F)c(F)c1	.	.	.	.	.	.
CCOC(=O)c1cc(NC(=O)c2ccc(Cl)cc2)c(=O)n2c1oc1ccc(Cl)cc12	.	.	.	.	.	.
CCOC(=O)c1c(-c2ccccc2)oc2ccc(O)c(CN3CCOCC3)c12	.	.	.	56	.	.
COc1ccc2c(c1)NC(=O)CC(c1ccccc1)=N2	.	.	.	74.7	.	.
O=C(CS(=O)c1cccc(C(F)(F)F)c1)Nc1ccc(Cl)cc1Cl (stereo unspecified)	.	.	2.1	100	.	.
Cc1ccccc1CS(=O)(=O)c1snnc1C	.	.	.	55	.	.
Cn1c(OCc2cccnc2)nc2c1c(=O)n(Cc1ccc(Br)cc1)c(=O)n2C	/	68	.	68	.	/
CC1Cc2ccccc2N1C(=O)CCS(=O)(=O)c1cccc2nonc12 (stereo unspecified)	/	.	.	.	.	/
COCCn1nnnc1C(c1cccc(OC)c1OC)N1CCN(C2CCCCC2)CC1 (stereo unspecified)	/	.	.	.	.	/
CCOC(=O)c1[nH]c2ccc(Br)cc2c1NC(=O)CCN1CCCCC1	.	.	.	.	.	.
O=C(CSc1nc(-c2ccccc2)cc(=O)[nH]1)Nc1ccccn1	.	.	.	.	.	.
CCC(=O)N1CCc2cc(S(=O)(=O)CCC(=O)NCc3cccs3)ccc21	.	.	.	.	.	.
CSc1ccc(S(=O)(=O)NCCOc2ccccc2C)cc1	.	.	.	63.3	.	.
COC(=O)C1=C(C)NC(=O)/C1=C\c1cc(C)n(-c2c(C)cccc2C)c1C	.	55.9	.	.	.	.
SMILES	sEH inhibitor	CYP2C9 inh	CYP2C9 activ	CYP2C19 inhib	CYP2C19 act	sEH act
COc1ccc(/C=C2\SC(=S)N(NC(=O)c3csc4c3CCCC4)C2=O)cc1	.	.	.	.	.	.
COc1nc(N(C)C)nc(N(OC)S(=O)(=O)c2ccccc2Cl)n1	/	72	.	90	.	/
CC1CN(c2nnnn2-c2ccccc2)CC(C)O1 (stereo unspecified)	/	.	.	74	.	/
NC(=O)COC(=O)c1ccc(S(=O)(=O)N2CCCCCC2)cc1	.	.	.	.	.	.
COc1ccc(Cl)cc1NC(=O)CN(C)C(C)C(=O)NCC1CCCCC1 (stereo unspecified)	.	.	2.6	99	.	.
COC(=O)C1=C(C)NC(=O)C1(Nc1ccc(Cl)cn1)C(F)(F)F (stereo unspecified)	.	.	.	70	.	.
O=C(CN1CCN(CC(=O)Nc2ccccc2Cl)CC1)Nc1ccc2c(c1)OCCO2	.	51	.	91	.	.
Cc1nc(COC(=O)c2ccc(CO)cc2)cs1	.	.	.	64	.	.
CC(C)c1ccc(C(=O)CSc2n[nH]c(-c3ccncc3)n2)cc1	.	94.3	.	92.6	.	.

Screens from PubChem BioAssay.
